Whole data set: some 2,900 compounds, median “NF-kB SEAP reporter activity, fold change vs agonist alone” near 0.99, cut for the highest 2% near 2.6. This is one part of a sample in which the highest values are shown more often than they occur.
How the values were obtained:
RAW-Dual [1] = experiment: NF-kB SEAP reporter activity, fold change vs agonist alone; cytotoxicity flag (confluency mask): not cytotoxic; higher = enhanced NF-kB activity
Summary of the method: (§1)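 Cytotoxic wells were those whose IncuCyte confluency was below 70% of agonist controls in both mask sets. The cells were RAW-Dual macrophages at 50,000 cells/well in DMEM on 384-well plates, dosed with 50 nL of library stock by pin tool, stimulated with a PRR agonist 1 h later, and kept at 37 °C, 5% CO2 for 20 hours. IRF and NF-κB reporter activity, as fold change over agonist-alone wells, came from supernatant read by QuantiLuc luminescence and QuantiBlue absorbance, respectively.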

RAW-Dual [2] = experiment: NF-kB SEAP reporter activity, fold change vs agonist alone; higher = enhanced NF-kB activity
Summary of the method: as §1

RAW-Dual [3] = experiment: NF-kB SEAP reporter activity, fold change vs agonist alone; cytotoxicity flag (confluency mask): cytotoxic (confluency <70% of control); higher = enhanced NF-kB activity
Summary of the method: as §1

[4] = agonist: ODN 1826 (TLR9) 0.5 ug/mL
[5] = agonist: Pam2CSK4 (TLR2/6) 0.1 ug/mL
[6] = agonist: Pam3CSK4 (TLR2/1) 0.1 ug/mL
[7] = library stock concentration (final ~1000-fold dilution): 10 mM, cytotoxicity flag (confluency mask): not cytotoxic, agonist: MPLA (TLR4) […]
[8] = library stock concentration (final ~1000-fold dilution): 10 mM, cytotoxicity flag (confluency mask): not cytotoxic, agonist: Imiquimod (TLR7) […]
[9] = library stock concentration (final ~1000-fold dilution): 2 mM, cytotoxicity flag (confluency mask): not cytotoxic, agonist: Imiquimod (TLR7) […]
[10] = library stock concentration (final ~1000-fold dilution): 2 mM, cytotoxicity flag (confluency mask): not cytotoxic, agonist: MPLA (TLR4) […]

C=CC1(C)CC(OC(=O)CSCCN(CC)CC)C2(C)C(C)CCC3(CCC(=O)C32)C(C)C1O.O=C(O)/C=C/C(=O)O (configuration not stated) (library stock concentration (final ~1000-fold dilution): 10 mM)
NF-kB SEAP reporter activity (RAW-Dual [1]; agonist: LPS (TLR4) 0.1 ug/mL): 1.37 | NF-kB SEAP reporter activity (RAW-Dual [1]; [4]): 0.712 | NF-kB SEAP reporter activity (RAW-Dual [1]; [5]): 0.821 | NF-kB SEAP reporter activity (RAW-Dual [1]; [6]): 0.841

C=CC1(C)CC(OC(=O)CSCCN(CC)CC)C2(C)C(C)CCC3(CCC(=O)C32)C(C)C1O.O=C(O)/C=C/C(=O)O (configuration not stated)
NF-kB SEAP reporter activity (RAW-Dual [2]; [7]): 1.13

O=C(/C=C/N1CC2CC1CN2c1ccccn1)c1ccccc1O (configuration not stated) (library stock concentration (final ~1000-fold dilution): 10 mM)
NF-kB SEAP reporter activity (RAW-Dual [1]; agonist: LPS (TLR4) 0.1 ug/mL): 1.01 | NF-kB SEAP reporter activity (RAW-Dual [1]; [4]): 0.735 | NF-kB SEAP reporter activity (RAW-Dual [1]; [5]): 1.02 | NF-kB SEAP reporter activity (RAW-Dual [1]; [6]): 1.39

O=C(/C=C/N1CC2CC1CN2c1ccccn1)c1ccccc1O (configuration not stated)
NF-kB SEAP reporter activity (RAW-Dual [2]; [8]): 0.829 | NF-kB SEAP reporter activity (RAW-Dual [2]; [7]): 1.03

COC(=O)C(CC(C)C)NC(=O)c1ccc(NCC(N)CS)cc1-c1cccc2ccccc12.O=C(O)C(F)(F)F (configuration not stated)
NF-kB SEAP reporter activity (RAW-Dual [2]; [8]): 1.25 | NF-kB SEAP reporter activity (RAW-Dual [2]; [7]): 2.31

COC(=O)C(CC(C)C)NC(=O)c1ccc(NCC(N)CS)cc1-c1cccc2ccccc12.O=C(O)C(F)(F)F (configuration not stated) (library stock concentration (final ~1000-fold dilution): 10 mM)
NF-kB SEAP reporter activity (RAW-Dual [1]; agonist: LPS (TLR4) 0.1 ug/mL): 3.82 | NF-kB SEAP reporter activity (RAW-Dual [1]; [4]): 2.38 | NF-kB SEAP reporter activity (RAW-Dual [1]; [5]): 1.5 | NF-kB SEAP reporter activity (RAW-Dual [1]; [6]): 2.19

COC(=O)C(CCSC)NC(=O)c1ccc(NCC(N)CS)cc1-c1ccccc1.Cl (configuration not stated) (library stock concentration (final ~1000-fold dilution): 10 mM)
NF-kB SEAP reporter activity (RAW-Dual [1]; agonist: LPS (TLR4) 0.1 ug/mL): 1.38 | NF-kB SEAP reporter activity (RAW-Dual [1]; [4]): 1.56 | NF-kB SEAP reporter activity (RAW-Dual [1]; [5]): 1.16 | NF-kB SEAP reporter activity (RAW-Dual [1]; [6]): 0.929

CCN(CC)CCCCC(NC(=O)C(CC(C)C)NC(=O)C(C)NC(=O)C(Cc1ccccc1)NC(=O)c1ccc(C(C)(C)C)cc1)C(=O)NC(CO)C(=O)OC (configuration not stated)
NF-kB SEAP reporter activity (RAW-Dual [2]; [8]): 1.08 | NF-kB SEAP reporter activity (RAW-Dual [2]; [7]): 0.945

CCN(CC)CCCCC(NC(=O)C(CC(C)C)NC(=O)C(C)NC(=O)C(Cc1ccccc1)NC(=O)c1ccc(C(C)(C)C)cc1)C(=O)NC(CO)C(=O)OC (configuration not stated) (library stock concentration (final ~1000-fold dilution): 10 mM)
NF-kB SEAP reporter activity (RAW-Dual [1]; agonist: LPS (TLR4) 0.1 ug/mL): 0.99 | NF-kB SEAP reporter activity (RAW-Dual [1]; [4]): 0.888 | NF-kB SEAP reporter activity (RAW-Dual [1]; [5]): 0.898 | NF-kB SEAP reporter activity (RAW-Dual [1]; [6]): 1.1

COC(=O)C(CCSC)NC(=O)c1ccc(NCC(N)CS)cc1-c1ccccc1.Cl (configuration not stated)
NF-kB SEAP reporter activity (RAW-Dual [2]; [8]): 1.13 | NF-kB SEAP reporter activity (RAW-Dual [2]; [7]): 1.22

C=C(C)C1CCC2(C(=O)OC3OC(COC4OC(CO)C(OC5OC(C)C(O)C(O)C5O)C(O)C4O)C(O)C(O)C3O)CCC3(C)C(CCC4C5(C)CCC(OC6OCC(O)C(O)C6OC6OC(C)C(O)C(O)C6O)C(C)(CO)C5CCC43C)C12 (configuration not stated) (library stock concentration (final ~1000-fold dilution): 2 mM)
NF-kB SEAP reporter activity (RAW-Dual [1]; agonist: LPS (TLR4) 0.1 ug/mL): 1 | NF-kB SEAP reporter activity (RAW-Dual [1]; [4]): 1.09 | NF-kB SEAP reporter activity (RAW-Dual [1]; [5]): 1.17 | NF-kB SEAP reporter activity (RAW-Dual [1]; [6]): 1.16

C=C(C)C1CCC2(C(=O)OC3OC(COC4OC(CO)C(OC5OC(C)C(O)C(O)C5O)C(O)C4O)C(O)C(O)C3O)CCC3(C)C(CCC4C5(C)CCC(OC6OCC(O)C(O)C6OC6OC(C)C(O)C(O)C6O)C(C)(CO)C5CCC43C)C12 (configuration not stated)
NF-kB SEAP reporter activity (RAW-Dual [2]; [9]): 0.946 | NF-kB SEAP reporter activity (RAW-Dual [2]; [10]): 1.07

Cn1cc(-c2cnn3c(N)c(Br)c(C4CCCNC4)nc23)cn1 (configuration not stated) (library stock concentration (final ~1000-fold dilution): 2 mM)
NF-kB SEAP reporter activity (RAW-Dual [1]; agonist: LPS (TLR4) 0.1 ug/mL): 1.31 | NF-kB SEAP reporter activity (RAW-Dual [1]; [4]): 1.04 | NF-kB SEAP reporter activity (RAW-Dual [1]; [5]): 1.04 | NF-kB SEAP reporter activity (RAW-Dual [1]; [6]): 1.19

Cn1cc(-c2cnn3c(N)c(Br)c(C4CCCNC4)nc23)cn1 (configuration not stated)
NF-kB SEAP reporter activity (RAW-Dual [2]; [9]): 1.09 | NF-kB SEAP reporter activity (RAW-Dual [2]; [10]): 1.35

Nc1ccn(C2CCC(CO)O2)c(=O)n1 (configuration not stated) (library stock concentration (final ~1000-fold dilution): 10 mM)
NF-kB SEAP reporter activity (RAW-Dual [1]; agonist: LPS (TLR4) 0.1 ug/mL): 0.913 | NF-kB SEAP reporter activity (RAW-Dual [1]; [4]): 1 | NF-kB SEAP reporter activity (RAW-Dual [1]; [5]): 0.95 | NF-kB SEAP reporter activity (RAW-Dual [1]; [6]): 1.15

Nc1ccn(C2CCC(CO)O2)c(=O)n1 (configuration not stated)
NF-kB SEAP reporter activity (RAW-Dual [2]; [8]): 0.994 | NF-kB SEAP reporter activity (RAW-Dual [2]; [7]): 0.981

Nc1cc(F)ccc1NC(=O)/C=C/c1cnn(C/C=C/c2ccccc2)c1
NF-kB SEAP reporter activity (RAW-Dual [2]; [8]): 1.14 | NF-kB SEAP reporter activity (RAW-Dual [2]; [7]): 1.2

Cn1cc(-c2ccc(S(=O)(=O)n3ccc(/C=C/C(=O)Nc4ccccc4N)c3)cc2)cn1
NF-kB SEAP reporter activity (RAW-Dual [2]; library stock concentration (final ~1000-fold dilution): 10 mM, cytotoxicity flag (confluency mask): cytotoxic (confluency <70% of control), agonist: Imiquimod (TLR7) […]): 1.68 | NF-kB SEAP reporter activity (RAW-Dual [2]; library stock concentration (final ~1000-fold dilution): 10 mM, cytotoxicity flag (confluency mask): cytotoxic (confluency <70% of control), agonist: MPLA (TLR4) […]): 2.37

Nc1cc(F)ccc1NC(=O)/C=C/c1cnn(C/C=C/c2ccccc2)c1 (library stock concentration (final ~1000-fold dilution): 10 mM)
NF-kB SEAP reporter activity (RAW-Dual [1]; agonist: LPS (TLR4) 0.1 ug/mL): 0.995 | NF-kB SEAP reporter activity (RAW-Dual [1]; [4]): 1.12 | NF-kB SEAP reporter activity (RAW-Dual [1]; [5]): 0.405 | NF-kB SEAP reporter activity (RAW-Dual [1]; [6]): 0.419

Cn1cc(-c2ccc(S(=O)(=O)n3ccc(/C=C/C(=O)Nc4ccccc4N)c3)cc2)cn1 (library stock concentration (final ~1000-fold dilution): 10 mM)
NF-kB SEAP reporter activity (RAW-Dual [3]; agonist: LPS (TLR4) 0.1 ug/mL): 4.11 | NF-kB SEAP reporter activity (RAW-Dual [3]; [4]): 3.13 | NF-kB SEAP reporter activity (RAW-Dual [3]; [5]): 1.14 | NF-kB SEAP reporter activity (RAW-Dual [3]; [6]): 2.27

COc1cc(C(=O)O)ccc1O
NF-kB SEAP reporter activity (RAW-Dual [2]; [8]): 0.937 | NF-kB SEAP reporter activity (RAW-Dual [2]; [7]): 1.02

COc1cc(C(=O)O)ccc1O (library stock concentration (final ~1000-fold dilution): 10 mM)
NF-kB SEAP reporter activity (RAW-Dual [1]; agonist: LPS (TLR4) 0.1 ug/mL): 1.06 | NF-kB SEAP reporter activity (RAW-Dual [1]; [4]): 1.12 | NF-kB SEAP reporter activity (RAW-Dual [1]; [5]): 1.14 | NF-kB SEAP reporter activity (RAW-Dual [1]; [6]): 1.16

CCCCOc1nc(N)c2c(n1)N(Cc1cccc(CN3CCCC3)c1)CC(=O)N2 (library stock concentration (final ~1000-fold dilution): 1 mM)
NF-kB SEAP reporter activity (RAW-Dual [1]; agonist: LPS (TLR4) 0.1 ug/mL): 2.53 | NF-kB SEAP reporter activity (RAW-Dual [1]; [4]): 1.13 | NF-kB SEAP reporter activity (RAW-Dual [1]; [5]): 1.17 | NF-kB SEAP reporter activity (RAW-Dual [1]; [6]): 1.25

COCCOc1nc(N)c2[nH]c(=O)n(Cc3ccc(C(=O)O)cc3)c2n1 (library stock concentration (final ~1000-fold dilution): 10 mM)
NF-kB SEAP reporter activity (RAW-Dual [1]; agonist: LPS (TLR4) 0.1 ug/mL): 7.55 | NF-kB SEAP reporter activity (RAW-Dual [1]; [4]): 2.13 | NF-kB SEAP reporter activity (RAW-Dual [1]; [5]): 1.46 | NF-kB SEAP reporter activity (RAW-Dual [1]; [6]): 2.77

COCCOc1nc(N)c2[nH]c(=O)n(Cc3ccc(C(=O)O)cc3)c2n1
NF-kB SEAP reporter activity (RAW-Dual [2]; [8]): 1.8 | NF-kB SEAP reporter activity (RAW-Dual [2]; [7]): 2.54

CCCCOc1nc(N)c2c(n1)N(Cc1cccc(CN3CCCC3)c1)CC(=O)N2
NF-kB SEAP reporter activity (RAW-Dual [2]; library stock concentration (final ~1000-fold dilution): 1 mM, cytotoxicity flag (confluency mask): not cytotoxic, agonist: Imiquimod (TLR7) […]): 1.26 | NF-kB SEAP reporter activity (RAW-Dual [2]; library stock concentration (final ~1000-fold dilution): 1 mM, cytotoxicity flag (confluency mask): not cytotoxic, agonist: MPLA (TLR4) […]): 1.91

Source: the supplement of paper PMC10037445
